# Source: PubChem BioAssay AID758 (NMMLSC, 2007)
# Screen size: about 190,000 compounds; about 110 (0.058%) were called active. Inconclusive results (about 2%) are left out.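 How the source made its calls: active means fluorescent GTP binding to Rab7 beads changed by at least 20 points from the 100% baseline, either direction, mostly lower; inconclusive means compound itself probably fluorescent, or too few beads counted; inactive means the rest.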 The list comes from a sample in which actives are over-represented; it also holds similar structures and randomly drawn compounds.
# System: Rab7 GTPase wild type (dog), Bodipy-FL-GTP binding
# Test: wildtype dog Rab7 nucleotide binding alteration – biochemical, multiplex bead flow cytometry, primary screen (AID 758);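 further: median green fluorescence of bound Bodipy-FL-GTP per Rab7 bead population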
# Conditions: GST-Rab7 beads, fluorescent GTP binding, at 10 µM, actives lie on both sides, untreated = 100%, excess cold GTP = 0%
row,SMILES,GTP binding activity (percent of control)
1,CC(C)(C)c1cnnn1-c1ccc([N+](=O)[O-])cc1,94% (inactive)
2,NS(=O)(=O)c1cccc(NC(=O)CN2CCCc3ccccc32)c1,93% (inactive)
3,Cc1ccc(-c2cc(C(F)(F)F)n3ncc(C(=O)N4CCCCC4c4cccnc4)c3n2)cc1 (stereo unspecified),97% (inactive)
4,CCCNC(=O)c1c(Cl)cnn1-c1ccc(C)cc1,96% (inactive)
5,O=C(CCNC(=O)c1ccc([N+](=O)[O-])cc1)Nc1ccccc1N1CCOCC1,96% (inactive)
6,CCc1nc2ccccc2c(C(=O)OC2CCCCC2=O)c1C (stereo unspecified),99% (inactive)
7,Cc1ccc(C(=O)Cn2cccn2)cc1,106% (inactive)
8,O=C(CC1C(=O)NCCN1Cc1ccc(-c2ccccc2)cc1)NCc1ccncc1 (stereo unspecified),96% (inactive)
9,COc1c(F)c(F)c(C(=O)O)c(Nc2ccccc2C)c1F,96% (inactive)
10,Cc1ccc(NC(=O)c2ccc(Oc3ncccn3)cc2)cc1,97% (inactive)
11,Fc1cccc(CSc2nnc3ccc(-c4ccncc4)nn23)c1,94% (inactive)
12,O=C(CSc1ccc([N+](=O)[O-])cn1)Nc1ccc(N2CCOCC2)cc1,95% (inactive)
13,CCN(CC)CCCSc1nc2ccccc2s1,104% (inactive)
14,Cc1c(-c2cccc(Cl)c2)nc2ccccc2c1C(=O)OCC(=O)N(C)C1CCS(=O)(=O)C1 (stereo unspecified),105% (inactive)
15,CCN(Cc1ccccc1)S(=O)(=O)c1cc(C(=O)O)ccc1OC,107% (inactive)
16,O=C(NCc1ccncc1)NC12CC3CC(CC(C3)C1)C2,104% (inactive)
17,CCCCn1c(N)c(N2CCOCC2)c(=O)n(CC(=O)NCCc2ccccc2)c1=O,105% (inactive)
18,CCOc1c(CNCc2ccc(C(=O)O)cc2)cccc1OC,103% (inactive)
19,Clc1cccc(-c2nc(NCC3CCCO3)c3ccccc3n2)c1 (stereo unspecified),96% (inactive)
20,CCOC(=O)c1ccc(N2C(=O)CC(N3CCN(C(=O)c4ccccc4)CC3)C2=O)cc1 (stereo unspecified),97% (inactive)
21,CN(CC(=O)Nc1ccccc1F)CC(=O)Nc1ccccc1Br,105% (inactive)
22,CCN(CCn1cccn1)Cc1cn[nH]c1-c1ccc(OC)cc1F,97% (inactive)
23,COCCCNC(=S)NNC(=O)C(O)(c1ccccc1)c1ccccc1,109% (inactive)
24,O=C(N/N=C/c1ccc(OCC2COCCO2)cc1)c1ccc(Br)cc1 (stereo unspecified),108% (inactive)
25,CCc1ccc(CN(C)C(=O)CCc2nnc(-c3ccc(-c4ccccc4)cc3)o2)nc1,96% (inactive)
26,CCSC1=NCCN1S(=O)(=O)c1ccc(F)cc1,105% (inactive)

row,SMILES,GTP binding activity (percent of control)
1,O=C(NNC1=C(C(=O)C(F)(F)F)CCC1)c1ccncc1,106% (inactive)
2,CC(Nc1nc(N2CCN(CCO)CC2)nc2ccccc12)c1ccccc1 (stereo unspecified),98% (inactive)
3,CCOC(=O)C1(CC2CCCCO2)CCN(Cc2nc(-c3cccs3)oc2C)CC1 (stereo unspecified),99% (inactive)
4,CSc1nsc(SC)c1NC(=O)OC1CCCCC1,20% (active)
5,CCOc1cc(/C=C2/C(=N)N3OC(C)=CC3=NC2=O)ccc1OC,93% (inactive)
6,CC(C)CC(CC(C)C)=NNC(=O)c1ccc(CSc2nncn2C)cc1,104% (inactive)
7,Cc1c(C(=O)O)nnn1-c1nonc1N,97% (inactive)
8,Cc1ccc(C(=O)NCC(=O)O)s1,95% (inactive)
9,CC(O)c1cccc(NC(=O)Cc2cccc3ccccc23)c1 (stereo unspecified),93% (inactive)
10,Cc1ccc(C)c(Cn2nnc3c(=O)[nH]c(C(=O)Nc4ccc(F)cc4)nc32)c1,102% (inactive)
11,CCN(CC)S(=O)(=O)c1ccc(N(C)CCc2ccc(OC)c(OC)c2)nc1,96% (inactive)
12,O=C(CCC(=O)OCc1ccc(Cl)cc1)Nc1ccccc1,102% (inactive)
13,O=C(Nc1ccccc1F)c1ccccc1-c1ccccc1,74% (active)
14,Cc1ccc(Nc2c(F)c(F)c(F)c(F)c2C(=O)O)c(C)c1,121% [activator] (active)
15,CCN(CC)S(=O)(=O)c1ccc(NC(=O)c2cccnc2Cl)c(NC(=O)c2cccnc2Cl)c1,91% (inactive)
16,COC(=O)c1c(NC(C)=O)sc(C(=O)Nc2ccccc2OC)c1C,106% (inactive)
17,CCN(CC)S(=O)(=O)c1ccc(OC(C)C)c(N)c1,107% (inactive)
18,CC(C)(C)C(=O)NCCCNc1ccc([N+](=O)[O-])cc1,94% (inactive)
19,NS(=O)(=O)c1ccc(NC(=S)Nc2ccc(Br)c(Cl)c2)cc1,103% (inactive)
20,CCOC(=O)C1(Cc2cccc(OC)c2)CCN(C(C)COC)CC1 (stereo unspecified),104% (inactive)
21,CSc1ccc(CN2C(=O)NC3(CCCCCC3)C2=O)cc1,97% (inactive)
22,COc1ccc(-c2nc(CN3CCN(c4ncccn4)CC3)c(C)o2)cc1C,95% (inactive)
23,N#Cc1c(-c2ccc(F)cc2)nc(-c2ccccc2)[nH]c1=O,93% (inactive)
24,CC(OC(=O)c1ccccc1OCc1ccc(Cl)cc1)C(N)=O (stereo unspecified),102% (inactive)
25,NNC(=O)C1CC(O)CN1S(=O)(=O)c1ccc(Cl)cc1 (stereo unspecified),96% (inactive)
26,CCOc1cnc(-c2c(-c3ccccc3Cl)noc2C)o1,96% (inactive)

row,SMILES,GTP binding activity (percent of control)
1,CN(C)c1nc(N)nc(Cn2nnc(-c3ccc(C(F)(F)F)cc3)n2)n1,104% (inactive)
2,CC1CCN(S(=O)(=O)c2ccc(S(=O)(=O)NCc3cccnc3)cc2)CC1,98% (inactive)
3,CSc1cccc(NC(=S)N(Cc2ccccc2)Cc2ccccn2)c1,104% (inactive)
4,COc1ccc(-c2nn(-c3ccccc3)cc2/C=C\C(=O)N2CCOCC2)cc1[N+](=O)[O-],93% (inactive)
5,Cc1[nH]nc(SCC(=O)NCC(C)C)c1[N+](=O)[O-],96% (inactive)
6,CCN(CC)C(=O)N(CC)Cc1ccccc1,96% (inactive)
7,S=C(Nc1ccc2c(c1)OCO2)N1CCCC1,104% (inactive)
8,CCOc1ccc(/C=N/Nc2nncc(-c3ccccc3)n2)cc1OC,102% (inactive)
9,CC1=CC=CN2C1=NC(=O)CC2(C)C(=O)N(CC(=O)NC1CCCC1)c1ccccc1C (stereo unspecified),104% (inactive)
10,c1ccc(Cc2cc[n+](Cc3ccccc3)cc2)cc1,106% (inactive)
11,COc1ccc(C(=O)NNc2cc(C)nc(NNC(=O)c3ccc(OC)cc3)n2)cc1,102% (inactive)
12,O=C(COC(=O)c1ccccn1)Nc1cccc2ccccc12,108% (inactive)
13,O=[N+]([O-])/C(N=Nc1ccccc1)=N\Nc1ccccc1,101% (inactive)
14,Cc1cccc(C(=O)OCC(=O)NCC(C)C)c1O,96% (inactive)
15,COc1ccccc1-c1nc(SC)n[nH]1,97% (inactive)
16,CCCCN(C(=O)/C=C/c1ccco1)c1c(N)n(CC(C)C)c(=O)[nH]c1=O,98% (inactive)
17,CNC(=O)COC(=O)c1cc(-c2ccc(OC)cc2)nc2ccccc12,88% (inactive)
18,O=C(NC(Cc1c[nH]c2ccccc12)C(=O)O)/C(=C/c1ccco1)NC(=O)c1ccccc1 (stereo unspecified),98% (inactive)
19,CSc1ncccc1C(=O)NC1CCCCCC1,100% (inactive)
20,Cc1cccc(Oc2c([N+](=O)[O-])c(=O)n(C)c3ccccc23)c1,100% (inactive)
21,CCC(C)(C)NC(=O)CN(Cc1cccs1)C(=O)CNS(=O)(=O)c1ccc(F)cc1,98% (inactive)
22,NC(=O)c1ccc(CN2CCC(Cc3ccccc3)CC2)cc1,110% (inactive)
23,COc1cccc(CN(C)CC(=O)Nc2ccccc2C(=O)Nc2ccccc2)c1,105% (inactive)
24,CC(C)CNC(=O)/C=C/C(=O)O,105% (inactive)
